# G9a inh – blocks human histone lysine methyltransferase G9a | Q96KQ7 | G9a H3K9 monomethylation, AlphaScreen, 2 h | Potency, µM (highest dose often 102 µM), without a hit: at the highest dose activity, negative = inhibition, most hits filed as inhibitors | 8.8% of 350,000 active; also: % is scaled to controls: 0 for no effect and ±100 for the full control effect; nearly all actives have a fitted effect of over 75% in size
#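 Enzyme 20 nM + cpd, 15 min RT; add b-H3K9 pep 500 nM / SAM 20 uM; 2 h RT; anti-H3K9me1 Ab 0.5 ug/mL + SA donor / anti-rabbit acceptor beads 20 ug/mL each, 10 min; AlphaScreen read.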
# HP1b chromo inh – inhibitors of HP1-beta chromodomain binding to methylated histone tails. P83916. AlphaScreen HP1-beta / biotin-H3K9me3 peptide binding. Potency, µM (top dose mostly 114 µM), without a hit: at the highest dose activity change, negative = inhibition, usual class: inhibitors. 0.56% of 390,000 active; also: nearly all actives have a fitted effect of over 70% in size
#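 Compound inhibition of the preformed complex between 50 nM HP1-beta and 50 nM biotinylated H3K9me3 peptide was read by AlphaScreen. Buffer was PBS pH 7.4 with 0.01% Tween-20. Incubations ran 30 min at room temperature, with 10 ug/mL donor/acceptor beads.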
# JMJD2A Tudor inh – blocks the human JMJD2A Tudor domain | O75164 | Potency, µM (top dose mostly 114 µM), for the others: at the top dose activity change, negative = inhibition, usual class: inhibitors | 4.4% of 390,000 active | AlphaScreen JMJD2A-Tudor / H3K4me3 peptide binding; also: % is scaled to controls: 0 for no effect and ±100 for the full control effect; nearly all actives have a fitted effect of over 50% in size
# Sfp inh – inhibitors of Bacillus subtilis Sfp phosphopantetheinyl transferase. 3.5% of 310,000 active. Potency, µM, for inactives: largest response in the series, negative = inhibition, actives largely listed as inhibitors. Q9F4F7. Biochemical Sfp PPTase activity, qHTS;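 also: the enzyme is Sfp with the accession as filed and its product quenches rhodamine fluorescence; 0% = enzyme reaction without inhibitor and -100% = no enzyme wells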
#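 Fluorescence-quenching assay: 15 nM Sfp-PPTase preincubated 15 min at room temperature with compound, then 5 uM rhodamine-CoA and 12.5 uM BHQ-2-labelled YbbR peptide added. Fluorescence (ex 525/em 598 nm) read at start and after 30 min; difference gives rate.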
# BAZ2B inh – BAZ2B (human) inhibition; AlphaScreen BAZ2B-H3K14Ac peptide displacement; Potency, µM (top dose mostly 114 µM), inactives show top-dose activity change, negative = inhibition, most hits filed as inhibitors; 4.4% of 360,000 active; Q9UIF8; also: % is scaled to controls: 0 for no effect and ±100 for the full control effect; nearly all actives have a fitted effect of over 60% in size
#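 In this displacement format the biotinylated H3(5-23) peptide acetylated at Lys14 serves as ligand at 50 nM, with BAZ2B at 50 nM in PBS pH 7.4 containing 0.01% Tween-20. Donor and acceptor beads are 10 ug/mL final.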
# * = called active by the depositor; ? = inconclusive; . = no result given; [ ] = dose if it differs, or a comment. Most compounds without a hit are left out; they make up all but 12% or so of the library. Calls follow the shape of the dose curve; as a rule, active = well fitted curve in the direction sought with a large enough effect; inconclusive = small, poorly fitted or top-dose-only effect, or another doubt; inactive = no such curve, though single readings can be large; an effect the other way counts as inactive or inconclusive. Potency is read from the fitted curve at half-maximal effect.
SMILES,G9a inh,HP1b chromo inh,JMJD2A Tudor inh,Sfp inh,BAZ2B inh
Cc1ccc(-c2ccc(/C=N\NC(=O)c3cc4c(ccc5ccccc54)o3)o2)cc1[N+](=O)[O-],.,14%,-32%,-11%,2%
CCOC(=O)c1ccc(N2C(=O)CC(C(=O)OC)=C2C)cc1,-39%[59 µM],-9%,-32%,-3%,-4%
CCc1ccccc1NC(=O)CNC(=O)CCNC(=O)Nc1ccccc1,9%[12.7 µM],4%,-14%,.,11%
CCN1C(=O)/C(=C/c2nc3ccccc3c(=O)n2-c2ccccc2)c2ccccc21,3%[59 µM],3%,?,-12%,3%
O=C1C2C3c4ccccc4C(c4ccccc43)[C@@H]2C(=O)N1c1nc(-c2ccccc2)cs1 (some centres undefined),-9%,11%,-14%,8%,-32%
N#CC1(C#N)CC(C=O)=C(N)C1(C#N)CC(=O)c1ccc(F)cc1 (centres undefined),32µM*,-18%,-9%[57.1 µM],-25%,-33%
COc1ccc(OC)c(/C=N/NC(=O)CSc2cc(C)nc3c(OC)cccc23)c1,.,23%,-35%,-10%,-16%
COc1ccc(/C=N/n2cncn2)cc1COc1ccc(NC(C)=O)cc1,2%[12.7 µM],-4%,50µM*,-6%,7%
O=Cc1ccc(N2N=C(c3ccccc3)CC2c2ccccc2)cc1 (centres undefined),264%,215%,142%,-11%,83%
O=C(NCCc1ccc(Cl)cc1)c1nc(-c2cccc(F)c2)n2c1CCCCC2,25µM*,-23%,22µM*,.,11µM*
COc1ccc(-n2nnc(-c3nc(-c4ccccc4C)no3)c2N)cc1Cl,-19%[59 µM],33%,-17%,.,-10%
C=CCn1c(SCC(=O)N(CCOC)c2c(N)n(CCCC)c(=O)[nH]c2=O)nnc1-c1ccc(Cl)cc1,-12%,1%,-12%,.,-4%
CCOC(=O)C1=C(CC)OC(N)=C(C#N)C1c1cc(OC)ccc1OC (centres undefined),-8%[59 µM],23%,-16%,10%,-21%
CCOc1ccc(NC(=S)Nc2cc(-c3ccccc3)[nH]n2)cc1,.,-25%,?,9%,?
CN(C)c1ccc(NC(=O)c2ccc3nc[nH]c3c2)cc1,?,15%,-34%,8%,45µM*
COc1ccc(N2CCN(c3nc(Nc4ccc(C)c(F)c4)nc(N4CCCC4)n3)CC2)cc1,7.1µM*,?,?,19%,7.9µM*
Cc1ccc(S(=O)(=O)NCC(c2ccc(N(C)C)cc2)N2CCOCC2)cc1 (centres undefined),?,-23%,?,.,-35%
Cc1cc(C)c2ccc(/C=N/O)nc2c1O,-6%,32%,-19%,10%,-7%
COc1cc2nc(NC(=O)c3ccc(F)cc3Cl)sc(=O)c2cc1OC,35µM*,-1%,-7%,-19%,-31%
Cc1cc(NC(=O)Cc2cn3ccsc3n2)n(-c2ccccc2)n1,-40%,42%,-4%,13%,11%
NC(=O)CC[C@@H]1NC(=O)[C@H](CO)NC(=O)c2cc([N+](=O)[O-])cc(I)c2OCC[C@@H](C(N)=O)NC1=O,45µM*,17%,-29%,17%,-5%
COc1cc2c(cc1NCc1ccccn1)oc1ccccc12,?,?,45µM*,-26%,45µM*
CC(C)c1ccc(N2C(=O)C(Cl)=C(N3CCOCC3)C2=O)cc1,10%,31%,-7%,14%,-4%
O=C(CSc1ccc2nnc(-c3cccnc3)n2n1)NCc1ccc2c(c1)OCO2,?,33%,56µM*,?,-6%
CN1CCc2c(sc3c2C(=O)NC(c2ccccc2)N3)C1 (centres undefined),40µM*,0%,-22%,56µM*,-1%
SMILES,G9a inh,HP1b chromo inh,JMJD2A Tudor inh,Sfp inh,BAZ2B inh
CN(C)S(=O)(=O)c1ccc2c(c1)nc(CCC(=O)Nc1ccc(N3CCOCC3)cc1)n2C,-19%[12.7 µM],24%,-8%,5%,?
CCN(CC)c1ccc(C=Nc2ccc(C)cc2)c(O)c1,?,72%,-2%,-17%,14%
CCCCNC1=CC(=O)C(NCCCC)=CC1=O,.,18µM*,40µM*,.,.
CCOc1ccc(-c2n[nH]c(C)c2-c2ccccc2OC)c(O)c1,-4%,23%,-6%,32%,-37%
CC(C)(C)n1nnnc1C(c1cccnc1)N1CCN(c2ccccn2)CC1 (centres undefined),-1%,61%,-2%,18%,-24%
Brc1ccc(CN2CCN(c3ccccc3)CC2)o1,?,?,3.2µM*,-25%,56µM*
CCN(CC)c1ccc(NC(=O)CSc2n[nH]c(-c3ccco3)n2)cc1,4.5µM*,-35%,?,.,40µM*
O=C(C=P(c1ccccc1)(c1ccccc1)c1ccccc1)c1ccccc1-c1ccccc1C(=O)C=P(c1ccccc1)(c1ccccc1)c1ccccc1,.,?,45µM*,.,.

# From PubChem BioAssay
